In the library only some 4.2% were active in any assay of this set; here they are far more common.
TCR act – activates T cell receptor signaling. Potency, µM (doses to about 9.22 µM), most hits filed as activators. 330,000 tested, under 10 active. primary human leukocytes, anti-CD3, IL-2 HTRF, 48 h
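IL-2 release read by HTRF sandwich (Eu cryptate donor, d2 acceptor, 665 nm emission) after 48 hr exposure of primary human leukocytes to compound together with anti-CD3 beads in the absence of co-stimulatory signals.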
ClpP mod – qHTS Assay for Activators of ClpP | hit rate 1.9% among 340,000 | Potency, µM (series often up to 57.5 µM) | ATP-dependent Clp protease proteolytic subunit (Bacillus subtilis (strain 168)), P80244 | purified B. subtilis ClpP, FRET peptide cleavage, 20 min; active = well fitted falling curve with a large enough effect; inconclusive = small, poorly fitted or top-dose-only effect; inactive = no such curve, though single readings can be large or run the other way; note: the source files actives as falling curves though it sought activators and does not explain the sign; nearly all actives have a fitted effect of over 65% in size
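ClpP 10 microg/mL final, pH 8 Tris/KCl buffer with BSA, glycerol, Tween-20; compound pinned in; FRET-FV substrate; RT 20 min; Ex320/Em430; ΔFRET vs ADEP 5.8 microM, DMSO, no enzyme.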
uPA generation – inhibitors of cell surface uPA generation | Potency, µM (highest dose often 38.3 µM), actives largely listed as inhibitors | hit rate 0.31% among 330,000 | cell surface uPA generation assay, qHTS; active = well fitted inhibition curve with a large enough effect; inconclusive = small, poorly fitted or top-dose-only effect; inactive = no such curve, though single readings can be large or run the other way; tested in mouse RAW 264.7 cells; note: nearly all actives have a fitted effect of over 55% in size
Sfp inh – Sfp phosphopantetheinyl transferase inhibition. Q9F4F7. Biochemical Sfp PPTase activity, qHTS. Potency, µM, hits mostly inhibitors. hit rate 3.5% among 310,000;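 note: the enzyme is Sfp with the accession as filed and its product quenches rhodamine fluorescence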
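After 15 min at room temperature with compound, 15 nM Sfp received 5 uM rhodamine-CoA plus 12.5 uM BHQ-2-ybbR (50 mM Hepes pH 7.6, 10 mM MgCl2). Rate came from the fluorescence difference over 30 min, ex 525/em 598 nm.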
Hits are given with their value; i = inactive; ? = inconclusive; nt = no result shown. Unless noted, calls come from the whole dose curve; as a rule, active = well fitted curve in the direction sought with a large enough effect; inconclusive = small, poorly fitted or top-dose-only effect, or another doubt; inactive = no such curve, though single readings can be large; an effect the other way counts as inactive or inconclusive.

SMILES	TCR act	ClpP mod	uPA generation	Sfp inh
CN1CCN(C(=O)c2cc(COc3c(F)cccc3F)on2)CC1c1ccccc1 (stereo not drawn)	i	nt	i	10µM
CC(C)(C)c1ccc(C(=O)N2CCC(C(=O)c3ccccc3)CC2)cc1	i	i	i	i
N=C1/C(=C/c2coc3ccccc3c2=O)C(=O)N=C2SC(c3ccco3)=NN12	i	nt	i	40µM
CCN(C(=O)CCc1nc(-c2ccc(C)cc2)no1)c1cccc(C(F)(F)F)c1	nt	i	nt	nt
Cc1ccc(-c2sc(C(=O)Nc3ccc(Br)cc3)cc2CC(=O)O)cc1	nt	i	nt	nt
Cc1cccc(Cn2cc3c(=O)n(CC(=O)Nc4cccc(C)c4C)nc-3c3cc(F)ccc32)c1	nt	i	nt	nt
Cc1cccc(-c2nc3cc(NC(=O)COc4ccccc4F)ccc3o2)c1	nt	i	nt	nt
c1ccc2c(c1)sc[n+]2CCC1CCCCC1	nt	i	nt	nt
CC1(C)[C@@H](OC(=O)CCC(=O)O)CC[C@@]2(C)[C@H]1CC[C@@]1(C)[C@H]2C(=O)C=C2[C@H]3C[C@](C)(C(=O)O)CC[C@]3(C)CC[C@@]21C	nt	nt	nt	i
C[C@@H](O)[C@@H]1C(=O)N2C(C(=O)O)=C([C@H]3CCCO3)S[C@H]12	nt	nt	nt	79µM
O=C(COC(=O)CCC(=O)c1ccc(Cl)cc1)NCc1ccco1	nt	nt	i	14µM
Cc1ccc(CCNC(=O)C2CC(c3cc(C(F)(F)F)cc(C(F)(F)F)c3)=NO2)cc1 (stereo not drawn)	i	i	i	i
COC(CN(C(=O)CCl)C(C(=O)NC1CCCCC1)c1ccc(C)cc1)OC (stereo not drawn)	i	i	i	i
COCCn1c(N)c(C(=O)NCC2CCCO2)c2nc3ccccc3nc21 (stereo not drawn)	i	?	i	i
Oc1ccc(/C=N/Nc2nn3cnnc3c3ccccc23)cc1	i	i	?	56µM
COC(=O)N[C@@H](c1ccc(Br)cc1)C(C(=O)OC)C(=O)OC	nt	nt	nt	i
CCc1ccccc1NC(=O)C1=C(C)C(=O)OC12CCCCCC2	nt	i	nt	nt
Cc1cccc(CN2C(=O)/C(=C\c3ccc(C(=O)NCCN4CCOCC4)cc3)Sc3ccccc32)c1	i	i	i	?
CCCN(Cc1ccccc1)C(=S)Nc1ccc(OC(F)F)cc1	i	10µM	i	i
CCN1CCN(CCNC(=O)c2ccc(/C=C3/Sc4ccccc4N(Cc4cccc(Cl)c4)C3=O)cc2)CC1	i	nt	i	50µM
COc1ccccc1CNc1ncccn1	i	nt	i	79.4µM
CC(=O)c1ccc(N2CCN(C(=O)c3cc4c(s3)-c3ccccc3OC4)CC2)cc1	nt	i	nt	nt
COc1ccc(N(Cc2cc3cc(OC)ccc3[nH]c2=O)C(=O)C2CCCO2)cc1 (stereo not drawn)	i	18µM	i	i
CCC1CCc2c(c3ccccc3[nH]c2=O)O1 (stereo not drawn)	i	i	i	i
COc1cccc(C2CC(c3cccs3)=NN2C(=O)CCC(=O)O)c1OC (stereo not drawn)	i	nt	i	i
SMILES	TCR act	ClpP mod	uPA generation	Sfp inh
Cc1ccc(/C=C(\C#N)C(=O)NCc2ccco2)o1	i	i	i	50.1µM
COc1ccc(C(C#N)CC(=O)c2ccc(OC)c(OCc3ccccc3)c2)cc1OC (stereo not drawn)	nt	i	nt	nt
Cc1ccccc1Nc1oc(-c2ccccc2)nc1-c1ccccc1F	nt	nt	nt	i
CCCCn1c(SCC(=O)NCc2ccco2)nc2ccc(N3CCOCC3)cc2c1=O	i	i	nt	44.7µM
Cc1sc(N)nc1-c1ccccc1	nt	i	i	i
O=C(COC(=O)C12CC3CC(CC(O)(C3)C1)C2)NCCc1ccc(Cl)cc1	i	i	i	i
O=C(NN1C(=O)NC2(CCCCC2)C1=O)c1ccc(-c2ccc(Cl)cc2)o1	i	6.31µM	i	nt
C#CCN(C)Cc1ccccc1	i	i	i	i
CCOc1cc(/C=C2/C(=O)ON=C2C)cc(Br)c1O	i	i	i	i
Cc1ccc(N=Cc2cccc(O)c2O)c(C)c1	nt	i	nt	3.5µM
CC(C)(C)c1ccc(C(=O)NNc2ncnc3c2cnn3-c2ccc(Cl)cc2)cc1	nt	i	nt	nt
CCN(CC)CCNC(=O)c1ccc(NC(=O)c2cn(-c3ccccc3)nc2-c2cccs2)cc1	i	i	?	?
CCOc1ccc(CNC(=O)c2ccc(CS(=O)Cc3ccc(Cl)cc3)o2)cc1 (stereo not drawn)	nt	i	nt	nt
CCCCn1c(SCC(=O)NC(C)CC)nc2ccc(N3CCOCC3)cc2c1=O (stereo not drawn)	i	i	i	56.2µM
CCOc1ccccc1NC(=O)CCC(=O)Nc1ccc2nc(N3CCN(C)CC3)cc(C)c2c1	i	25µM	i	i
CCc1ccc(N2CC(C(=O)Nc3ccc(S(=O)(=O)NCC4CCCO4)cc3)CC2=O)cc1 (stereo not drawn)	i	i	i	i
Cn1c(=O)c2c(nc(SC3C(=O)CC(C)(C)CC3=O)n2C)n(C)c1=O	i	i	i	56µM
CN(CC(=O)N1CCN(c2ncccn2)CC1)S(=O)(=O)c1ccc(Cl)cc1	i	nt	i	i
Cc1cc(C)n(-c2nc(N(c3ccccc3)c3ccccc3)nc(-n3nc(C)cc3C)n2)n1	i	i	nt	50µM
Cc1ccc(-c2nc3ncccn3c2Nc2ccc3c(c2)OCO3)o1	i	i	i	i
CCCCOc1ccc(-c2nnc(-c3ccncc3)o2)cc1	nt	15.8µM	i	i
CCc1ccccc1OCCSc1nnc(-c2cc(OC)c(OC)c(OC)c2)o1	nt	25µM	nt	nt
O=C(O)C1Nc2c(cccc2C(F)(F)F)C2C=CCC12 (stereo not drawn)	nt	nt	nt	50µM
COc1ccc(-c2cn3c(C)c(C(=O)Nc4ccncc4)sc3n2)cc1	i	i	i	44.7µM
Cc1cccc(/N=C/c2c(O)cc(C)oc2=O)n1	i	i	i	i
SMILES	TCR act	ClpP mod	uPA generation	Sfp inh
CCOc1ccc(CNC(=O)c2ccc3c(c2)c(C)c(C)n3Cc2ccc(Cl)cc2)cc1	nt	16µM	nt	nt
COc1ccc(CNc2ncnc3nc[nH]c23)cc1OC	nt	i	nt	nt
ClC(Cl)c1nnc(-c2ccccc2)c(-c2c[nH]c3ccccc23)n1	i	25µM	i	i
CC(=O)OCC1OC(n2ccc3ccccc32)C(OC(C)=O)C(OC(C)=O)C1OC(C)=O (stereo not drawn)	i	i	i	i
NNc1nc(-c2ccccc2Cl)nc2sc3c(c12)CCCC3	i	i	i	50µM
CN(C)S(=O)(=O)c1cccc(C(=O)OCC(=O)Nc2ccc3c(c2)OCCO3)c1	i	i	i	nt
CCCOc1ccc(/C=c2\sc3nc(-c4ccco4)nn3c2=O)cc1OCC	i	i	i	i
Cc1ccc(-c2nc3c(c(=O)[nH]c(=O)n3Cc3ccccc3)n2Cc2ccccc2)o1	i	i	i	12.6µM
CCCN1C(=O)/C(=C/c2ccncc2)SC1=S	i	i	i	56µM
Cc1cccnc1Nc1nc(-c2ccc(O)cc2O)cs1	i	i	i	44.7µM
O=C1C2=C(c3ccccc31)[N+](=O)[C@@H]1CCCC[C@@H]1N2[O-]	nt	i	i	56µM
CCc1nnc(NC(=O)C2CCN(c3nccc(C)n3)CC2)s1	i	32µM	nt	i
CNc1nc2[nH]c(=O)c3c(c2s1)OC(N)=C(C#N)C3c1cccc(F)c1 (stereo not drawn)	i	i	i	79µM
CC1(C)CC(=O)C(CS(=O)(=O)c2ccccc2)=C(O)C1	i	i	i	50.1µM
COc1ccccc1-n1c(-c2ccc(NS(C)(=O)=O)cc2)n[nH]c1=S	i	28µM	i	i

Bioassay records (PubChem BioAssay)
